Test results as given in PubChem BioAssay (EPA / NIEHS).
The source made the active and inactive calls. The calls were made as follows: active = hit-call score of the fitted dose curve at least 0.9, where 1 is the maximum; inactive = score below 0.9.

What follows are molecules tested against Paired box protein Pax-6 (Homo sapiens) (UniProt P26367) (assay: ATG_Pax6_CIS: Attagene CIS-FACTORIAL HepG2 Assay for human Paired Box 6 (PAX6) (AID 2282956)). Conditions: HepG2 CIS-FACTORIAL PAX6 reporter transcription, RNA readout; actives raise or lower the signal.
Sequence of Paired box protein Pax-6 (Homo sapiens) (P26367 whole entry, looked up): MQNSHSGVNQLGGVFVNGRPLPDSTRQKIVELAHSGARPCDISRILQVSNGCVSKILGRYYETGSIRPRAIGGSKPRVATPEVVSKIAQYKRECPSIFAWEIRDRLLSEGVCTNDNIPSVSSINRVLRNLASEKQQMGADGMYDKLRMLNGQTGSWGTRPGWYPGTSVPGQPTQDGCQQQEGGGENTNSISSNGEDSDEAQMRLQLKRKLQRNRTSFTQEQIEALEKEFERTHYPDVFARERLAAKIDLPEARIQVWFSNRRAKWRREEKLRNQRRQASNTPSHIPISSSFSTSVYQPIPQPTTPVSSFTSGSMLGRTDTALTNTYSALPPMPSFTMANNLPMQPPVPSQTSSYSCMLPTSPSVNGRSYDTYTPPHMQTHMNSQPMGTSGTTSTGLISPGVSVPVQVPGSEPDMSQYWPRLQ
Method: ATG_CIS is a cell-based, multiplexed-readout assay that uses HepG2, a human liver cell line, with measurements taken at 24 hours after chemical dosing in a 24-well plate.ATG_Pax6_CIS is one of 52 assay component(s) measured or calculated from the ATG_CIS assay. It is designed to make measurements of mRNA induction, a form of inducible reporter, as detected with fluorescence intensity signals by Reverse transcription polymerase chain reaction (RT-PCR) and Capillary electrophoresis technology.Data from the assay component ATG_Pax6_CIS was analyzed into 1 assay endpoint. This assay endpoint, ATG_Pax6_CIS, was analyzed with bidirectional fitting relative to DMSO as the negative control and baseline of activity. Using a type of inducible reporter, measures of mRNA for gain or loss-of-signal activity can be used to understand the reporter gene at the transcription factor-level as they relate to the gene PAX6. Furthermore, this assay endpoint can be referred to as a primary readout, because this assay has produced multiple assay endpoints where this one serves a reporter gene function. To generalize the intended target to other relatable targets, this assay endpoint is annotated to the dna binding intended target family, where the subfamily is paired box protein.
Human liver HepG2 cells are transiently transfected with multiple reporter transcription units (MRTUs) in 6-well plates using FuGene 6 reagent (Roche; 3 ml FuGene/1 mg DNA). The MRTU constructs are regulated by a cis-regulating element (promoter). […] A major difference between the CIS and TRANS system is that in CIS activities of endogenous TFs are measured, whereas the TRANS assay evaluates changes in activities of exogenous, chimeric NR-Gal4 proteins. […] At the end of 24 hour incubation, total RNA was isolated using TriZol reagent (Invitrogen). The isolated RNA is then reverse-transcribed using oligo(dT) primer and Mo-MLV reverse transcriptase (Invitrogen) with DNAse I (Ambion) treatment for 30 min. The one-tenth of the produced cDNA was amplified by PCR using Taq DNA polymerase (Invitrogen) and two reporter sequence-specific primers. The PCR products were fluorescently labeled by primer extension with 6-arboxyfluorescein (6-FAM) 5'-labeled reporter sequence-specific primer (2 min at 95 C, 20 s at 68 C and 10 min at 72 C) and these products were digested with 5U of HpaI (New England Biolabs) for 2h at 37 C. The fragments were purified using Qiaquick PCR columns (Qiagen), analyzed on an ABI 3130xL genetic analyzer (Applied Biosystems) with peak positions identified by using a set of X-rhodamine (ROX)-labeled MapMarker1000 molecular weight standards (BioVentures). The raw capillary electrophoresis data was processed using Attagraph software (Attagene).

SMILES	outcome	AC50
CCN(CCO)CCO	inactive	–
OC(Cc1ccccc1Cl)(Cn1cncn1)C1(Cl)CC1 (stereo not given)	inactive	–
CCOP(=O)(OCC)SCCSCC	inactive	–
N#Cc1ccccc1N	inactive	–
CC[N+](CC)(CC)CC	inactive	–
CC(C)CC(C)(c1ccc(O)cc1)c1ccc(O)cc1	–	17.2 µM (active)
OCCCCO	inactive	–
Nc1ncn[nH]1	inactive	–
CCCCC(CC)C(=O)Cl (stereo not given)	inactive	–
CC(=O)CN(CC(C)=O)N=O	inactive	–
C=CCOC(N)=O	inactive	–
CCOCn1c(-c2ccc(Cl)cc2)c(C#N)c(Br)c1C(F)(F)F	–	2.77 µM (active)
O=CCCl	–	42.5 µM (active)
Nc1ccc(-c2ccccc2)cc1	inactive	–
O=C(CBr)c1ccc(O)cc1	inactive	–
N#Cc1ccccc1Cl	inactive	–
Nc1nc(=S)[nH][nH]1	inactive	–
Oc1ccc(Cc2ccc(O)cc2)cc1	inactive	–
C[N+](C)(C)Cc1ccccc1	inactive	–
FC(F)OCC(F)(F)C(F)(F)F	inactive	–

SMILES	outcome	AC50
O=C(CCl)Nc1ccccc1	–	72.6 µM (active)
C#CCO	inactive	–
CC(C)O.CC(C)O.OCCN(CCO)CCO.OCCN(CCO)CCO.[Ti]	inactive	–
O=S(=O)(Oc1ccc(Cl)cc1)c1ccc(Cl)cc1	inactive	–
ClCCN1CCOCC1	inactive	–
CN(CCCC(O)c1cccnc1)N=O (stereo not given)	inactive	–
COc1ccc([N+](=O)[O-])cc1O	inactive	–
CN(C1CCCCC1)C1CCCCC1	inactive	–
CC(C)=CC1C(C(=O)OCc2cccc(Oc3ccccc3)c2)C1(C)C (stereo not given)	inactive	–
C=CCCl	inactive	–
C=CC(=O)NC(C)(C)CC(C)=O	inactive	–
OC[C@@H](O)[C@H]1O[C@@H]2O[C@H](C(Cl)(Cl)Cl)O[C@@H]2[C@H]1O	inactive	–
CNC(=O)CSP(=O)(OC)OC	inactive	–
NNCCO	inactive	–
COCCl	inactive	–
CC(C)(c1ccccc1)c1cc(-n2nc3ccccc3n2)c(O)c(C(C)(C)c2ccccc2)c1	inactive	–
O=[N+]([O-])c1c2ccccc2cc2ccccc12	inactive	–
Nc1ccc(Br)cc1	inactive	–
CCCCCCCCCCCCBr	inactive	–
Brc1ccc(Oc2c(Br)cc(Br)cc2Br)c(Br)c1	inactive	–
